# Sampled rows, rich in hits. Any-hit rate of the full collection: about 3.5%.
# NS1 inh: qHTS Assay for Inhibitors of Influenza NS1 Protein Function | Potency, µM (highest dose often 46.1 µM), for the others: at the top dose activity, positive = more growth | hit rate 0.4% among 270,000; calls by dose curve; also: actives are rising curves; nearly all actives have a fitted effect of over 50% in size
#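 Read-out: OD600 growth recovery of NS1-expressing budding yeast. Cells grown overnight at 30C in -URA glucose medium, washed, resuspended and diluted 1:100 in 2% galactose assay medium, pH 6.0. Same strain lacking NS1 served as positive control.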
# Giardia FBPA inh: qHTS Assay for Inhibitors of Fructose-1,6-bisphosphate Aldolase from Giardia Lamblia. A8B2U2. purified Giardia FBPA. Potency, µM (highest dose often 59.6 µM), for inactives: top-dose activity, negative = inhibition, most hits filed as inhibitors. hit rate 0.71% among 290,000. AID 2451, 2010; also: % is scaled to controls: 0 for no effect and ±100 for the full control effect; nearly all actives have a fitted effect of over 55% in size
#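 40 nM FBPA preincubated 10 min at RT with compound (up to 57.5 uM final), then substrate plus GAPDH/TPI/NAD/arsenate coupling and diaphorase/resazurin added. Fluorescence read after 20 min at RT, 525/598 nm.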
# LmPK inh: qHTS Assay for Inhibitors of Leishmania Mexicana Pyruvate Kinase (LmPK) | Q27686 | purified LmPK, Kinase-Glo ATP luminescence, 1 h | Potency, µM (doses to about 57.5 µM), for the others: at the top dose activity change, negative = inhibition, usual class: inhibitors | hit rate 0.37% among 290,000 | AID 1721, 2009; also: % is scaled to controls: 0 for no effect and ±100 for the full control effect
# Target sequence (Q27686 whole entry, looked up): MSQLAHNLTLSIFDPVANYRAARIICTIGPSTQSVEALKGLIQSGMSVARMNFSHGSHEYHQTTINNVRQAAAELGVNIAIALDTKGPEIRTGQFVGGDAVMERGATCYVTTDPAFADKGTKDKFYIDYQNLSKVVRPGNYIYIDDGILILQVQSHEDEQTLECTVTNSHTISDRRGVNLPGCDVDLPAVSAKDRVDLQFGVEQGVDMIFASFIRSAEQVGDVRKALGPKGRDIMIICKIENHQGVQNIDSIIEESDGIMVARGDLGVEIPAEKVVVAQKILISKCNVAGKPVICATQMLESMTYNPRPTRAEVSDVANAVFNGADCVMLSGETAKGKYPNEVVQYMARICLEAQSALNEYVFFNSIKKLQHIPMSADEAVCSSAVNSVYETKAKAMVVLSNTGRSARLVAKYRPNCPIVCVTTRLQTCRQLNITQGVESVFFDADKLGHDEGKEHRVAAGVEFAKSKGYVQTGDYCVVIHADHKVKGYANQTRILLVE
#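 Purified LmPK (0.1 nM) with 0.5 mM PEP and 0.1 mM ADP in imidazole buffer pH 7.2 with MgCl2/KCl, 1 h at room temperature. ATP formed was read by luciferase luminescence and normalized to no-enzyme and uninhibited controls.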
# Sm TGR block: qHTS Assay for the Inhibitors of Schistosoma Mansoni Peroxiredoxins; Schistosoma mansoni thioredoxin glutathione reductase (TGR), Q962Y6; purified TGR, DTNB reduction, TNB absorbance 405 nm; Potency, µM (highest dose often 114 µM), without a hit: top-dose activity change, negative = inhibition, actives largely listed as inhibitors; hit rate 3% among 360,000; AID 485364, 2010; also: % is scaled to controls: 0 for no effect and ±100 for the full control effect; nearly all actives have a fitted effect of over 60% in size
#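 Kinetic colorimetric format: TGR-catalysed, NADPH-driven DTNB reduction monitored via TNB absorbance. Enzyme dispensed at 20 nM; compound exposure 15 min at room temperature before reaction start.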
# Tb PYK inh: qHTS of Trypanosoma Brucei Inhibitors. Potency, µM (top dose mostly 76.8 µM), for inactives: at the highest dose activity, negative = inhibition, actives largely listed as inhibitors. TbPYK enzyme, Kinase-Glo Plus ATP luminescence, 45 min. hit rate 0.12% among 410,000. pyruvate kinase (Trypanosoma brucei), Q57TT1; also: % is scaled to controls: 0 for no effect and ±100 for the full control effect; nearly all actives have a fitted effect of over 50% in size
#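 Luminescence from Kinase-Glo Plus, added after a 45-minute room-temperature reaction, served as the end-point read-out. The enzyme and substrate were preincubated with compound before ADP (130 uM final) initiated turnover. Concentration-effect curves came from normalized qHTS data.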
# RE007 growth inh: qHTS Assay for Inhibitors of the HIV-1 protein Vpr; S. pombe RE007 Vpr strain, BacTiter-Glo ATP luminescence, 24 h; Potency, µM (titrated, usually from 92.2 µM), for the others: at the highest dose activity change, negative = less growth, usual class: inhibitors; hit rate 0.21% among 360,000; AID 651644, 2012; active = well fitted falling curve with a large enough effect; inconclusive = small, poorly fitted or top-dose-only effect; inactive = no such curve, though single readings can be large or run the other way; also: % is scaled to controls: 0 for no effect and ±100 for the full control effect; nearly all actives have a fitted effect of over 50% in size
#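 Fission yeast RE007 carrying one integrated HIV-1 vpr copy, seeded at OD 0.01 in PMG+AL medium with 23 nL pinned compound. Grown 24 h at 30 degrees; viability read by BacTiter-Glo luminescence after 5 min.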
# An asterisk follows results filed as active; ? = inconclusive; / = no result given; ! = not confirmed by another sample; [ ] = dose if it differs, or a comment. Unless noted, calls follow the shape of the dose curve; as a rule, active = well fitted curve in the direction sought with a large enough effect; inconclusive = small, poorly fitted or top-dose-only effect, or another doubt; inactive = no such curve, though single readings can be large; an effect the other way counts as inactive or inconclusive. Potency is read from the fitted curve at half-maximal effect.
SMILES,NS1 inh,Giardia FBPA inh,LmPK inh,Sm TGR block,Tb PYK inh,RE007 growth inh
CCn1c([N+](=O)[O-])nc2c1c(=O)[nH]c(=O)n2C,-1.0%,12.6µM*,-8.7%,25.1µM*,2.0%,2.6%
COC(=O)c1ccccc1SC1CC(=O)N(c2ccccc2)C1=O (stereo not given),-19.0%,1.5%,-1.6%,50.1µM*,-0.3%,-8.4%
COc1ccc(NC(=O)Nc2nnc(N(C)C3CCCCC3)s2)c(OC)c1,/,/,/,0.2%,-3.6%,/
S=c1[nH]nc(-c2ccncc2)n1/N=C/C=C/c1ccco1,9.5%,?,0.4%,22.4µM*,?,5.5%
COc1cccc(NC(=O)CSc2nccn2C2CCCC2)c1,/,/,/,-6.2%,-2.4%,/
O=C(Nc1cccc(Cl)c1Cl)c1ccc2c(c1)N(Cc1cccc(Cl)c1)C(=O)c1ccccc1S2=O (stereo not given),/,/,/,21.3%,1.3%,/
Cc1cc(Sc2ncnc(N)c2[N+](=O)[O-])ncn1,1.5%,?,-1.1%,0.891µM*,-10.8%,-15.6%
COc1ccc(S(=O)(=O)c2nnn(-c3ccc(C(C)C)cc3)c2C)cc1,/,/,/,-0.3%,3.5%,/
O=C(O)c1ccc(NS(=O)(=O)c2ccc3c(c2)C2C=CCC2C(c2ccccc2F)N3)cc1 (stereo not given),10.0%,-21.3%,4.3%,28.2µM*,?,23.3%
CC1=NNC(=O)C1C(c1cccc(O)c1)C(C#N)C#N (stereo not given),-0.8%,-13.6%,-13.6%,1.8%,-3.6%,-0.6%
COc1cc2[nH]c(=S)nc(NCCc3ccc(S(N)(=O)=O)cc3)c2cc1OC,/,-7.7%,0.5%,14.1µM*,2.9%,-6.7%
O=C(NCc1ccccc1F)C(=O)NCC(c1ccco1)S(=O)(=O)c1cccs1 (stereo not given),/,/,/,12.6µM*,0.3%,/
Cc1ccc(C(=O)CCS(=O)(=O)c2ccc(Br)cc2)cc1,0.0%,-2.6%,-8.2%,0.398µM*,1.7%,9.0%
CC(=O)Oc1ccc(C(=O)[C@H]2[C@H]3C(=O)N(c4ccc(C)cc4)C(=O)[C@H]3[C@@H]3C=CC=NN32)cc1,?,?,-1.5%,?,-10.8%,10.6%
O=C(O)c1ccc(N/N=C/C2=C(N3CCOCC3)C(=C\c3ccccc3)/CC2)cc1,19.3%,-5.6%,-2.2%,17.8µM*,-28.0%,?
O=C(N/C=C/c1ccco1)NCc1ccccc1,/,-9.9%,2.5%,25.1µM*,-36.9%,12.6%
COc1cc(OC)c(NC(=O)N2CCc3cc(S(=O)(=O)N4CCC(C)CC4)ccc32)cc1Cl,/,/,/,-7.2%,-4.3%,/
CS/C(=C\[N+](=O)[O-])Nc1ccc(Cl)cc1,6.0%,8.4%,8.7%,0.1µM*,0.6%,10.5%
COCCN(CC(=O)NC1CCCCC1)C(=O)/C=C/C(=O)c1ccc(OC)cc1O,-0.5%,1.0%,2.3%,-13.6%,?,-8.5%
CCCOc1ccc(CNC(=O)C(CC)n2nc(C)c3sc4ccccc4c3c2=O)cc1 (stereo not given),/,/,/,-8.1%,-6.6%,/
CC(=O)Nc1ccc(C(=O)CN2CCN(c3ccccc3)CC2)cc1,-4.5%,-6.4%,0.8%,14.1µM*,0.8%,-5.5%
O=C(Nc1cc2ccc(O)cc2oc1=O)c1ccc(F)cc1,/,/,/,10.7%,-8.0%,/
COc1ccc(OC)c(NC(=O)c2c(NCc3ccc(OC)c(OC)c3)sc3c2CCC(C)C3)c1 (stereo not given),/,/,/,-1.0%,-26.3%,/
CCCC1=Nc2cc(C(=O)NCC(C)c3ccccc3)ccc2Sc2ccccc21 (stereo not given),/,/,/,0.0%,1.3%,/
COc1ccc(-c2nc(CS(=O)CC(=O)NC3CCCCC3C)c(C)o2)cc1OC (stereo not given),11.1%,/,-7.6%,28.2µM*,-14.2%,-8.1%
SMILES,NS1 inh,Giardia FBPA inh,LmPK inh,Sm TGR block,Tb PYK inh,RE007 growth inh
CCCC1c2ccc(C)n2CCN1C(=O)Nc1ccc(F)cc1 (stereo not given),-1.1%,-19.3%,-1.6%,20µM*,-7.6%,-0.1%
Cc1ccc(-n2c(SCC(=O)NCc3ccc(F)cc3)nc3c([nH]c4ccccc43)c2=O)cc1,/,/,/,1.3%,1.3%,/
N[C@@H](Cc1cc(I)c(Oc2ccc(O)c(I)c2)c(I)c1)C(=O)O,27.4%,-0.4%,6.2%,50.1µM*!,-3.1%,12.7%
CCOC(=O)[C@]12Cc3cc(Cl)ccc3[C@H]1N(C1CCCCC1)C(=O)c1cc(OC)ccc12,/,/,/,/,-0.8%,63.1µM*
S=C(Nc1ccc(-c2nc3ccccc3[nH]2)cc1)Nc1cccnc1,10.8%,-4.4%,-0.3%,11.2µM*,-15.7%,-28.2%
CCOC(=O)[C@]12Cc3ccc(C)cc3[C@H]1N(C1CCCCC1)C(=O)c1ccccc12,/,/,/,/,0.7%,-2.3%
N#CC1=C2SCN(Cc3ccccc3)CN2C(=O)CC1c1cccs1 (stereo not given),-37.1%,?,-4.8%,-35.3%,?,-12.7%
Cc1nn(-c2ccccc2)c2sc(C(=O)Nc3cccc(Br)c3)cc12,/,/,/,-2.0%,-0.7%,/
Cc1ccc(C(=O)N2CCN3C(=O)c4ccccc4C23c2ccc(Cl)cc2)cc1 (stereo not given),9.3%,-0.8%,3.7%,-17.7%,3.7%,2.6%
Cc1ccc(C)c(CN2C(=O)c3ccccc3S(=O)(=O)c3ccc(C(=O)N4CCN(c5ccccc5F)CC4)cc32)c1,/,/,/,-3.0%,0.7%,/
CC[C@@H]([C@H](C)O)n1ncn(-c2ccc(N3CCN(c4ccc(OCC5CO[C@@](Cn6cncn6)(c6ccc(F)cc6F)C5)cc4)CC3)cc2)c1=O (stereo not given in full),/,/,/,/,16.7%,/
O=[N+]([O-])/C(=C\Nc1ccccc1Cl)S(=O)(=O)c1ccccc1,-39.3%,-5.6%,1.4%,39.8µM*,/,/
CCOc1ccc(CCNC(=O)/C=C/c2ccco2)cc1OCC,-10.8%,/,-11.7%,6.31µM*,-16.8%,22.4%
Clc1ccc(C2CC(c3ccco3)n3ncnc3N2)cc1Cl (stereo not given),-5.3%,-2.9%,5.0%,11.2µM*,-1.8%,5.1%
CC1CCC/C(=C\c2ccc(O)cc2)C1=O (stereo not given),/,/,/,/,2.4%,?
O=C(/C=C/Nc1ccccc1)c1ccccc1,-35.8%,-4.5%,7.94µM*,97.8%,-21.7%,?
CCS(=O)(=O)c1oc(-c2ccc(F)cc2)nc1S(=O)(=O)c1ccc(Br)cc1,/,/,/,0.631µM*,2.8%,/
CCOC(=O)/C=C/C(=O)OCC(=O)Nc1c(Cl)cccc1Cl,/,4.3%,6.9%,20µM*,7.3%,-11.8%
Cc1cc(-c2nn(-c3ccccc3F)cc2CN2CCCC(C(N)=O)C2)c(C)s1 (stereo not given),-0.8%,1.2%,8.1%,-9.4%,-7.7%,-5.2%
O=S(=O)(c1ccccc1)c1nc(-c2ccccc2)oc1N1CCN(c2cccc(Cl)c2)CC1,/,/,/,4.5%,0.8%,/
COc1ccccc1OCC(=O)Sc1ccc(C)cc1,-84.7%,-1.9%,1.3%,7.08µM*,?,?
